From PubChem BioAssay (NCI)
Compounds without any hit were thinned out: in the full panel of roughly 83,000, 20% have a hit.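 How to read the values: 0–100, growth inhibition (40 = 60% inhibited); 0, no net growth; -100 to 0, cell death (-40 = 40% of starting cells died; -100 = all dead).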 Values without a mark were called inactive. Activity calls are given as the source filed them. How the source made its calls: active means growth percent below 10; inactive means the rest.

test system: T-47D breast; experiment: NCI-60 one-dose screen, 48 h (100 = growth as untreated, 0 = no growth, -100 = all killed); conditions: 10 µM

Point of comparison: `COC1=C[C@@]23CCC(=O)N2CCc2cc4c(cc2[C@H]3[C@H]1OC(=O)C(C)(C)O)OCO4`, growth 91.6%. Against it:
- O=C(Nc1cccc(C(F)(F)F)c1)c1cncc(C#Cc2cnc3cccnn23)c1 — lower, 13.5%
- CCOc1ccc(/C=N/NC(=O)Cn2nc(Cc3ccccc3)c3onc(C)c3c2=O)cc1 — lower, 44.9%
- COc1cc(/C=C/C(=O)c2ccc(C(F)(F)F)cc2)ccc1Oc1nc(Nc2ccc(F)cc2)nc(N(C)C)n1 — lower, 44.6%
- CC(=O)c1cc(C(=O)N2c3ccccc3Sc3ccccc32)n2ccc(C)cc12 — lower, 20.8%
- CN1CCCN(Cc2ccc(C(=O)Nc3cccc(Nc4ccc5cc(O)ccc5n4)c3)cc2C(F)(F)F)CC1 — lower, 88.7%
- COc1ccc(N2N=C(c3ccc4c(c3)OCCO4)CC2c2cccc(NC(=O)CCCNS(=O)(=O)c3ccc(F)cc3)c2)cc1 (configuration not stated) — lower, 63.3%
- CC(=O)Nc1ccc(-n2cnc3cc(-c4ccc(O)cc4)ccc32)cc1F — lower, 29.9%
- O=C1NC(=NC2CCCCCC2)N/C1=C\c1ccc2ncoc2c1 — lower, 18.9%
- CCN1CCN(Cc2ccc(C(=O)Nc3cccc(-c4cn(-c5ccc6oc(=O)ccc6c5)nn4)c3)cc2C(F)(F)F)CC1 — lower, 82.9%
- CN1C(=O)N(C)C2SC(N/N=C/c3cccs3)=NC21 (configuration not stated) — lower, 21.7%
- Cc1cc(C)cc(Oc2cccc(-c3c(C)nnn3C3CCN(CCN(C)C)CC3)n2)c1 — lower, 24.8%
- CC1=C(c2cc(-c3ccc(Cl)cc3)c(C#N)c(N)n2)C(c2ccccc2)NC(=S)N1 (configuration not stated) — lower, 54.5%
- Cc1ccc(-c2nc3ccc(C(=O)N=Nc4c(O)[nH]c5ccc(Br)cc45)cc3[nH]2)cc1 — lower, 84.7%
- CN1CCc2c(sc3ncnc(N/N=C/c4ccc5ccccc5c4)c23)C1 — higher, 92.1%
- COc1cc2c3c(n(CCCN4CCOCC4)c(=O)c2cc1OC)-c1nc2c(cc1C3=O)OCO2 — lower, 14.5%
- Cn1c(O)c(N=Nc2nc(-c3cc4ccccc4oc3=O)cs2)c2cc(Br)ccc21 — lower, 82.8%
- C=C1CCC2C3(C)COC(c4c(F)cccc4F)OC3CCC2(C)C1CC(O)C1=CCOC1=O (configuration not stated) — lower, 47.6%
- Cc1cccc2cc(-c3cc(-c4ccccc4)nc(=S)[nH]3)c(Cl)nc12 — lower, 72.9%
- COc1ccc(/C=C/C(=O)c2ccc(N3CCN(C)CC3)cc2)c(C(F)(F)F)c1 — lower, 39.7%
- Cc1cccc(NC(=O)CSc2nc3ccc(F)cc3c(=O)n2-c2ccc(Cl)cc2)c1C — lower, 91.5%
- CC1(c2ccccc2)NC(=O)N(CC(=O)Nc2ccc(C(=O)/C=C/C=C/c3ccccc3)cc2)C1=O (configuration not stated) — lower, 17%
- COc1cccc(-c2ccnc(/N=C(\N)Nc3ccc(S(=O)(=O)Nc4nc(C)cc(C)n4)cc3)n2)c1 — lower, 88.4%
- COc1ccc2[nH]c(=O)c(CSc3cccc(N)c3)cc2c1 — lower, 37.5%
- C/C(=N\N=C\c1ccc(Cl)c([N+](=O)[O-])c1)c1ccc2c(c1)Nc1ccccc1S2 — lower, 41.3%
- CCOc1ccc(Nc2nc3ccccc3nc2Nc2ccc(OCC)cc2)cc1 — lower, 32.1%

With `CC1(C)CC[C@]2(C(=O)N3CCOCC3)CC[C@]3(C)C(=CC[C@@H]4[C@@]5(C)CC[C@H](NCO)C(C)(C)[C@@H]5CC[C@]43C)[C@H]2C1` the growth was -72.4% (active).
With `COC[C@@H](CC(C)C)N=C1NC(=O)/C(=C/c2ccc3ncsc3c2)N1` the growth was -7.77% (active).
In the case of `CN1CCN(Cc2ccc(C(=O)Nc3cccc(Nc4ccc5c(O)cccc5n4)c3)cc2C(F)(F)F)CC1`, the growth was -36.8% (active).
With `O=C(Nc1nc2ccc([N+](=O)[O-])cc2s1)Nc1ccccc1I` the growth was -16.7% (active).
`CC(=O)Nc1ccc(-c2cn(-c3cccc(C(=O)Nc4cc(CN5CCOCC5)cc(C(F)(F)F)c4)c3)nn2)cn1` was tested, and the growth was -71.5% (active).
For `O=C(Nc1ccc(I)cc1F)c1cc(-c2ccc(F)cc2F)ccc1O`, the growth was -22.7% (active).
For `COc1ccc(CCN2C(=O)/C(=C/c3csc(C#N)n3)SC2=S)cc1OC`, the growth was -7.6% (active).
For `COc1ccc2c3nc4cc(C)c(C)cc4nc3n(CCN(C)C)c2c1`, the growth was -12.2% (active).
In the case of `CCOP(=O)(OCC)O[C@H]1CC[C@]2(C)[C@H]3CC[C@@H]4[C@@H]([C@](C)(O)CCC=C(C)C)CC[C@@]4(C)[C@]3(C)CC[C@H]2C1(C)C`, the growth was 9.26% (active).
In the case of `COc1cc(-c2nc3cc(Cl)c(Cl)cc3[nH]2)ccc1OCc1nnc(-c2ccc(Br)cc2)o1`, the growth was -38.4% (active).
In the case of `O/N=C(\CSc1nnc(-c2c[nH]c3ccccc23)n1-c1ccccc1)c1ccc(Cl)cc1`, the growth was 3.91% (active).
